Test results as given in the supplement of paper PMC3334620.
Whole data set: some 33,000 sequences, median “E-score (-0.5 to 0.5)” near -0.035, cut for the highest 2% near 0.35. For the sample, the highest values were picked, then their nearest neighbours and some sequences at random.

Biological target: T1, Pdr3 (UniProt P33200)
T1 sequence: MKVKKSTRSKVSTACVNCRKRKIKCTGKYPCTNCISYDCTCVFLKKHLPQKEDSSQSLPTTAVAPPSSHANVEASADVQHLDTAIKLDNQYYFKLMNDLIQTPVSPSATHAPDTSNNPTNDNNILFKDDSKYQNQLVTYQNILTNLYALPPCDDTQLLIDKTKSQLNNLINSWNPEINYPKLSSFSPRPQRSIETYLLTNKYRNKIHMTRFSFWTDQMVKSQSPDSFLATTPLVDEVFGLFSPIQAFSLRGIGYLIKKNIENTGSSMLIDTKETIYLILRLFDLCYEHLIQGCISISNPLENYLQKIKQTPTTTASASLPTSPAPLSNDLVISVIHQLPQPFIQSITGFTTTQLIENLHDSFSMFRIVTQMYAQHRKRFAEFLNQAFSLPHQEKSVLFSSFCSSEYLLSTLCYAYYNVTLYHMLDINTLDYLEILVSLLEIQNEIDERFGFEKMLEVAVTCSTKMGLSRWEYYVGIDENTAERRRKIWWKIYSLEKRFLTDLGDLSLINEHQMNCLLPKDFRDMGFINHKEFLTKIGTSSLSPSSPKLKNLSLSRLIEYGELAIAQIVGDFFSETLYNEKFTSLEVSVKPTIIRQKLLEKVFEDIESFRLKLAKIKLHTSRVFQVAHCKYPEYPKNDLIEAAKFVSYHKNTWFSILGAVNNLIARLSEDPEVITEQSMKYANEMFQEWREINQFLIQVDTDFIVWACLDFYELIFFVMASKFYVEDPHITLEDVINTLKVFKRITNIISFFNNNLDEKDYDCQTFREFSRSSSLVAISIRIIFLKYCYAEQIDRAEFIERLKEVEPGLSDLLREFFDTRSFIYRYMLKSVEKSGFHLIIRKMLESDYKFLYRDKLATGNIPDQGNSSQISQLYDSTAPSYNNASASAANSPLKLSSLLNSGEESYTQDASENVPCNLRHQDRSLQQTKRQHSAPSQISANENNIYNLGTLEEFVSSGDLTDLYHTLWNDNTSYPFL
Experiment: PBM E-score (8-mer binding enrichment) (E-score (-0.5 to 0.5)); higher = stronger / more preferred TF binding
Conditions: protein concentration: 200 nM; construct: GST-full length
Method: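 Universal 'all 10-mer' protein binding microarrays (Agilent AMADID 015681) probed with GST-tagged S. cerevisiae TFs (full-length or DBD) made by in vitro transcription/translation (PURExpress), about 100-200 nM. Bound TF was detected with fluorescent anti-GST. Each ungapped 8-mer (which stands for itself and its reverse complement) is scored by the PBM enrichment score (E-score), a modified Wilcoxon-Mann-Whitney statistic from -0.5 to +0.5, computed with the Universal PBM Analysis Suite. Scale: above 0.35 generally sequence-specific binding.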

Sequence | PBM E-score
GGCGGAGA | 0.288
GAGAAAAA | 0.176
AGCCTCGG | 0.156
AAAGTTGA | -0.0975
CAGTTACC | -0.0312
ATGTTATC | 0.0774
AGACTACT | -0.173
TCCCGGCA | 0.323
AGGGAATC | 0.00236
CTTTCTGC | -0.0975
AGCAGACT | -0.189
CCGGCGCC | 0.37
AGCTGTTG | -0.0549
ACCGGACC | 0.297
AGGAATGC | -0.0575
AAATCCGC | 0.196
CCCGGATA | 0.34
ATGCAAGC | -0.0447
ATCAAAGA | -0.143
GGCCCGGA | 0.336
TATCCTGA | -0.107
GTGGAATA | 0.122
AGGAACCC | 0.00054
GTCCCAAA | -0.154
ACGGACCT | 0.275

Sequence | PBM E-score
GTCGCGAA | 0.0709
GCGTTAGC | -0.213
ATCGGATC | 0.301
TCTCGTAA | -0.0824
ATAGGAGA | -0.363
CACTCCGG | 0.351
CCGGCCCA | -0.0155
CGGAATAA | 0.422
AAGCCGGT | 0.199
CACTCGCG | 0.0224
AGCGTGGG | -0.253
TATTCCCA | 0.0626
AGGAAAGC | -0.105
ACATTCCG | 0.439
GAACCGGA | 0.416
ACGGAAAA | 0.403
AAGTTCCC | 0.14
TCACGGGA | 0.203
CGGTTGGC | 0.161
AACCCTGT | -0.104
CCCGGACG | 0.223
CCCGGGAC | 0.451
AAGGTCAC | -0.213
AGGATCCA | -0.0311
ACGGAAGA | 0.373

Sequence | PBM E-score
ACCGCGAG | -0.00369
AGGAATGA | -0.0139
AGGTCTAA | -0.0213
TGGAATAA | -0.00691
CGAGCGGA | 0.359
CAGAATAG | -0.0833
CCCGCGCG | 0.382
CTCGGAGA | 0.312
ATCTGGGG | -0.109
GAGGAAAC | 0.053
TAAATTAA | 0.0873
TCACTGAA | 0.0661
CAGGAAAG | -0.278
CCGGAAAG | 0.414
ATGCAGCA | 0.00559
TCCACGGA | 0.477
CACCGGGG | 0.0593
ACGTCTAT | -0.168
AAGGGGAG | -0.118
CGATCCGA | 0.326
CCGTCGGA | 0.361
GTGCCGTA | 0.0678
CCCGCCGA | 0.305
AAAAGAGT | -0.208
GCCGCGGC | 0.484

Sequence | PBM E-score
AGTTCTAA | 0.00941
GGGAACCA | -0.0124
ACGGATAA | 0.375
GGGCGGTA | 0.195
AACGCGGG | 0.332
ACTTTGAA | -0.202
GATTCCCC | 0.0929
CCCACCCC | 0.198
GATCCCGC | 0.371
GGTGCACC | -0.0384
GCCCCGGA | 0.41
ACTCCGCT | 0.14
ATCATTCC | 0.281
ACCGCGGT | 0.4
AGGCAGGG | -0.153
CGCGGTGC | 0.172
TGGCGAAA | -0.0244
ATGGTCCA | -0.203
GATACGGA | 0.357
ACATATTA | -0.0563
TACCTAGA | -0.195
ACGAGGCA | -0.211
TAACACGA | 0.0333
AACCACCC | -0.00213
ATAACGGA | 0.386

Sequence | PBM E-score
AGTACTGG | -0.222
CCTCGGAG | 0.283
GTTCCGGA | 0.475
GGCCGGTA | 0.274
AGCGGATG | 0.191
AATATTCC | 0.362
CCACTCTA | -0.0753
GCGCCGAA | 0.241
AGCATTCA | -0.0565
CGGGATTA | 0.404
CCCGGGAA | 0.443
ATACAGAG | -0.223
GCCGACGC | 0.178
TCAACGAA | 0.0322
GCCGTCAA | -0.048
CCTCGGAA | 0.442
CACGGAAA | 0.449
CAGGGCTA | -0.258
AGGCTTTC | -0.203
GCACGGAC | 0.356
CACGTGGA | -0.0333
CGACCGGA | 0.358
CCTCAAGC | -0.113
AGCGACGG | 0.258
TCACGAAA | 0.0507

Sequence | PBM E-score
GTCAGAAC | -0.132
CACGGATA | 0.373
CCGTGGAA | 0.437
CGACCGAA | 0.0221
CCCCTTTC | 0.00738
CCCGCCGG | 0.373
CTCGCTGC | 0.00281
ACCTGGCC | 0.162
GAAAACTA | 0.0457
CCGGAACG | 0.475
CGATCCCA | 0.067
CCGGAAGG | 0.421
GAGCATTA | -0.0816
TGGAAACA | -0.184
ACTAGGGA | -0.253
TCAGAAGA | -0.178
GGCCGGCA | 0.367
AGGCTACT | -0.167
ATACGGAT | 0.241
ACTGACCG | -0.00211
CGTCGGAA | 0.411
CCGGACCA | 0.337
CAGCATGG | -0.00655
ATTCACCG | 0.254
AGGATCTA | -0.352

Sequence | PBM E-score
ACCAGGCG | -0.0145
CAGCGCAG | -0.00798
AGATTCCC | 0.198
AACGGGAT | 0.364
CCCCGGTA | 0.122
CTGGAATA | 0.08
GTAACCCA | 0.0499
CACGGACG | 0.324
CGTTCCTC | 0.194
CATTCCAG | -0.131
AGGCCATA | -0.0791
CCATCCCG | 0.31
CCGGACTC | 0.363
CGCCTTGC | -0.0202
GGACAACC | 0.0553
TCTCTACA | -0.249
TGCCGAAA | 0.118
AGGCGGAC | 0.211
CAGATAGC | -0.0206
ATTTCCCC | 0.0635
ACTCCCGG | 0.356
ACCATGGA | -0.151
